# Assay outcomes deposited in PubChem BioAssay by National Center for Advancing Translational Sciences (NCATS).
# Luc counter: Counterscreen for Luciferase (Kinase-Glo TM) Inhibition; 0.28% of 200,000 active; Kinase-Glo luciferase, ATP luminescence, 8 min; Luciferin 4-monooxygenase (Photuris pensylvanica), Q27757; Potency, µM (top dose mostly 38.3 µM), for the others: at the highest dose activity change, negative = inhibition, hits mostly inhibitors; further: on the % scale 0 is the no-effect control and ±100 the full control effect; nearly all actives have a fitted effect of over 60% in size
#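 Light output from Kinase-Glo luciferase with luciferin and 10 uM ATP in 50 mM imidazole pH 7.2, KCl, MgCl2, Tween 20, BSA; compound pin-delivered, 8-min ambient incubation, then luminescence read.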
# NPC1 promoter act: qHTS Assay for NPC1 Promoter Activators. Potency, µM (top dose mostly 9.22 µM), for inactives: at the highest dose activation, hits mostly activators. 2.4% of 320,000 active. AID 485313, 2010. Huh7 NPC1 promoter luciferase reporter, 24 h; further: % of control where 0% means no effect; nearly all actives have a fitted effect of over 60% in size
#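 Luciferase expression driven by the NPC1 promoter was measured in stably transfected Huh7 cells after a 24 h compound incubation, using a luciferase reagent and a luminescence read.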
# SMN2 splice enh: qHTS Assay for Enhancers of SMN2 Splice Variant Expression | Potency, µM (doses to about 46.1 µM), for inactives: top-dose activity change, positive = activation, most hits filed as activators | 2.8% of 210,000 active | HEK293 SMN2-luciferase splicing reporter, luminescence, 30-36 h | AID 1458, 2008; further: % of control where 0% means no effect; nearly all actives have a fitted effect of over 55% in size
#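 qHTS luciferase splicing reporter: luminescence rises when SMN2 exon 7 is included in transfected HEK293 cells. Compound exposure lasted 30-36 h at 37C, with 4.5 mM final sodium butyrate as control, followed by a ONE-Glo read.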
# FLuc modulator: qHTS profiling assay for firefly luciferase inhibitor/activator using purifed enzyme and Km concentrations of substrates (counterscreen for miR-21 project); purified FLuc, Km substrates, luminescence inhibition; Potency, µM (doses to about 57.5 µM), for inactives: at the top dose activity change, negative = inhibition, actives largely listed as inhibitors; 6.9% of 360,000 active;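 further: plate controls were vehicle for no effect and reference inhibitor for full effect; nearly all actives have a fitted effect of over 55% in size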
# Target sequence (P08659 whole entry, looked up): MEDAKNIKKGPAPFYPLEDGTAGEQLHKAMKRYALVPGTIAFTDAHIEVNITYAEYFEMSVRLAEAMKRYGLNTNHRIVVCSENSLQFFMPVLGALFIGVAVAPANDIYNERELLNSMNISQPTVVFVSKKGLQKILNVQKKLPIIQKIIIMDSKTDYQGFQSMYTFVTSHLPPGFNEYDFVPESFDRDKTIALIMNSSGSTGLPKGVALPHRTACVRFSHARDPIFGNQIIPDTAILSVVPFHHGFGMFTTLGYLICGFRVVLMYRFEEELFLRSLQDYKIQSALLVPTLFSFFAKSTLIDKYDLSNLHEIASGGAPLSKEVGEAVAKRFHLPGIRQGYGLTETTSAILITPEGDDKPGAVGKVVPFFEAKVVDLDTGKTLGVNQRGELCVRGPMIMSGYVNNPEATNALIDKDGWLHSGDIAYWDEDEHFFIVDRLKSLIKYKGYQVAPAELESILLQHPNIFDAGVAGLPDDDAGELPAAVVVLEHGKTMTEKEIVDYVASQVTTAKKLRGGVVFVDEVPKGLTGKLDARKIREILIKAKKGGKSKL
#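 Biochemical qHTS of compounds, final roughly 60 µM downward over six points, against 10 nM purified firefly luciferase using Km concentrations of substrates (10 uM D-luciferin, 10 uM ATP) in Tris acetate pH 7.5 buffer; luminescence output.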
# Rab9 prom act: qHTS Assay for Rab9 Promoter Activators; Huh7 Rab9 promoter-luciferase reporter, luminescence, 24 h; Potency, µM (doses to about 9.22 µM), for inactives: at the top dose activation, negative = inhibition, usual class: activators; 2.8% of 320,000 active; further: % of control where 0% means no effect; nearly all actives have a fitted effect of over 60% in size
#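 Stable Rab9-luc Huh7, 1500 cells/well, 2 h settle; cmpd in DMSO, 24 h, 37 °C/5% CO2; luciferase reagent 10 min RT; luminescence.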
# The depositor's hits bear a star; ? = inconclusive; / = no result shown; [ ] = remark or other dose. Rows were chosen to be rich in hits. Some 7.3% of all compounds tested hit in one or more screens of this group. The call rests on the fitted dose curve; in most records, active means well fitted curve in the direction sought with a large enough effect; inconclusive means small, poorly fitted or top-dose-only effect, or another doubt; inactive means no such curve, though single readings can be large; an effect the other way counts as inactive or inconclusive. Potency means the concentration at half of the fitted maximal effect.
SMILES,Luc counter,NPC1 promoter act,SMN2 splice enh,FLuc modulator,Rab9 prom act
O=C(/C=C/c1ccc(OC(F)F)cc1)Nc1cccc(S(=O)(=O)NC2=NCCCCC2)c1,/,1.8%,/,1.35µM*,9.9%
Cc1cc(N)n(-c2nc3ccccc3s2)n1,-0.6%,-9.9%,/,-2.1%,-10.9%
O=c1c2cc3c(nc2ncn1Cc1ccccc1F)CCCC3,/,/,/,-7.3%,/
O=C(O)c1cccc(CSc2ncn[nH]2)c1,/,11.9%,/,19µM*,?
CCCn1c(SCC(=O)N2CCc3ccccc32)nnc1-c1ccco1,10.7%,-15.9%,-0.8%,-2.0%,1.7%
Cc1ccc(/C=C2/C(=O)c3ccc(C(=O)O)cc3C2=O)o1,-3.9%,1.7%,/,2.69µM*,-16.1%
COc1ccc(CCNC(=O)CSc2cc(=O)n(C)c3ccccc23)cc1OC,/,/,12.6%,-0.7%,/
O=C(/C=C/c1ccccc1O)c1ccc(Cl)cc1,/,-0.5%,/,3.38µM*,25.2%
Cc1cccc(-n2c(C)cc(/C=C3/C(=N)N4C(c5ccccc5)=CSC4=NC3=O)c2C)c1,-0.2%,-0.2%,-20.7%,-12.6%,0.0%
Cc1ccc(NC(=O)NCC2CC2(Cl)Cl)cc1 (stereo unspecified),/,2.24µM*,/,10.7µM*,3.55µM*
Cc1cccc(NC(=O)Nc2ccccc2)n1,/,?,/,12µM*,?
CCOC(=O)C1CCN(C(C(=O)Nc2ccc3c(c2)OCCO3)c2ccccc2)CC1 (stereo unspecified),0.4%,0.1%,-15.7%,-1.7%,-0.9%
O=C(OCc1cc(=O)n2nc(-c3cccs3)sc2n1)c1ccccc1Cl,/,/,/,-2.5%,/
Cc1cccc(Cc2nnc(CCC(=O)N3CCCCC3c3nccs3)o2)c1 (stereo unspecified),/,7.8%,/,-15.5%,5.2%
Cc1c(CC(=O)N[C@@H](C)C(=O)O)c(=O)oc2cc3oc4c(c3cc12)CCCC4,/,0.4%,/,16.9µM*,1.1%
Cc1coc2cc3oc(=O)c(CC(=O)N[C@@H](CC(C)C)C(=O)O)c(C)c3cc12,/,0.8%,/,1.5%,-3.6%[1.84 µM]
C=C(C)Cn1cnc2c(oc3nc4c(cc32)CCCC4)c1=O,/,2.51µM*,/,21.3µM*,1.58µM*
Cc1ccccc1NC(=O)Cn1cc(S(=O)(=O)c2ccccc2)c(=O)c2ccccc21,/,/,-2.1%,-3.3%,/
Cc1[nH]n(-c2ccccc2)c(=O)c1N=Nc1ccccc1O,-2.2%,-29.6%,/,8.49µM*,-41.8%
O=C(NNC(=O)c1cccc(-n2cnnn2)c1)c1ccccc1,-3.4%,-1.6%,-3.0%,0.9%,-1.1%
CCOc1ccc(NC(=O)c2ccc(CNc3c(N4CCCC4)c(=O)c3=O)cc2)cc1,/,-3.5%,/,13.5µM*,6.4%
Cc1ccc(N=C2NC(=O)/C(=C\c3ccco3)S2)cc1,-2.8%,?,16.2%,16.9µM*,?
O=c1c2[nH]c3ccc(F)cc3c2ncn1Cc1ccncc1,/,-1.8%,/,1.4%,-0.4%
Cc1noc(C)c1C(=O)Nc1ccc2ccccc2c1,/,2.0%,/,?,0.7%
Cn1cnc(S(=O)(=O)N2CCCC(C(=O)Nc3ccc(OC(F)(F)F)cc3)C2)c1 (stereo unspecified),/,/,/,1.5%,/
SMILES,Luc counter,NPC1 promoter act,SMN2 splice enh,FLuc modulator,Rab9 prom act
COCCCNc1nc2c(-c3ccc(Cl)cc3)nnn2c2ccccc12,-3.3%,-2.9%,-5.3%,-1.3%,-6.6%
O=C(NCc1cccc(Cl)c1)C1CCCN(c2ncnc3onc(-c4ccc(F)cc4)c23)C1 (stereo unspecified),/,/,/,-10.1%,/
Cc1ccccc1NC(=O)Cn1nnc(C(=O)NCCc2ccccc2)c1N,/,/,4.1%,2.2%,/
COc1cccc2[nH]c3c(N4CCCCC4)ncnc3c12,2.0%,27.7%,4.1%,13.5µM*,9.9%
CCOC(=O)c1cnc2c(ccc3ccccc32)c1Nc1ccccc1O,/,/,3.0%,-5.0%,/
N#C/C(=C\c1ccc(-c2cccc(Cl)c2)o1)C(=O)Nc1cccc(C(F)(F)F)c1,/,/,-2.1%,-4.6%,/
Cc1cc(C(=O)COC(=O)c2ccc3c(c2)OCO3)c(C)n1CC1CCCO1 (stereo unspecified),-9.2%,1.58µM*,18.4%,2.13µM*,1.26µM*
NNC(=O)c1nn(-c2ccc(Cl)cc2)cc1O,/,?,/,13.5µM*,?
CCc1cccc(NS(=O)(=O)c2ccc3c(c2)N(CC(=O)OC)C(=O)CS3)c1,/,/,/,-1.2%,/
CCOc1ccc(Nc2nc(-c3sc(N)nc3C)cs2)cc1,/,?,/,15.1µM*,26.0%
CCc1cccc(C)c1NC(=O)CCCn1nc(C)c2sc3ccccc3c2c1=O,/,/,/,-10.5%,/
Cc1ccc2oc(-c3cccc(NC(=O)c4cccc5c(Cl)cccc45)c3)nc2c1,/,/,-5.7%,-5.4%,/
CCOc1ccc(Nc2nc3ccccc3n3nnnc23)cc1,0.1%,27.4%,14.2%,?,4.47µM*
CN(C)c1ccc(/C=C2\CCCc3c2nc2ccccc2c3C(=O)O)cc1,/,2.51µM*,/,4.26µM*,0.891µM*
Cc1ccc2nc(NC(=S)NC(=O)c3ccco3)sc2c1,-2.2%,1.41µM*,11.2µM*,0.477µM*,3.55µM*
Cc1cccn2c(=O)c(/C=C(\C#N)c3nc4ccccc4s3)c(Oc3ccc(Br)cc3)nc12,/,/,6.4%,-9.5%,/
O=C(Nc1ccc2nsnc2c1)N1CCCCC1,-2.8%,19.4%,13.6%,?,21.3%
O=c1c2c3c(sc2ncn1/N=C/c1ccco1)CCCC3,1.7%,10.3%,?,0.4%[2.3 µM],8.7%
CCOc1ccc(/C=N/NC(=O)Cc2cccs2)cc1,/,?,/,16.9µM*,?
CN=c1c([N+](=O)[O-])nn(-c2ccc3c(c2)OCCO3)n1O,-1.0%,20.0%,-9.6%,-13.8%,?
COC(=O)c1ccc(OCC2c3cc(OC)c(OC)cc3CCN2C(=O)C(C)C)cc1 (stereo unspecified),/,/,/,1.6%,/
Cc1ccc2c(COC(=O)c3ccccc3Cl)cc(=O)oc2c1,/,?,/,0.849µM*,18.8%
O=C(O)CCSc1ccc2ccccc2n1,-8.8%,-0.2%,-8.9%,23.9µM*,3.2%
S=C(Nc1ccc(Cl)cc1)Nc1ccc2c(c1)OCCO2,/,?,/,10.7µM*,?
CCOC(=O)N/N=C(C)/C=C/c1ccccc1,0.9%,19.3%,18.4%,?,?
NN(CC(=O)O)CC(=O)O,-3.4%[7.66 µM],/,-13.5%[9.22 µM],/,/
O=C1/C(=C\Nc2ccc(Cl)cc2)CCN1c1ncccn1,-5.2%,2µM*,20µM*,4.78µM*,0.891µM*
CCCN1Cc2cccc(C(=O)Nc3ccc4c(c3)OCCO4)c2C1=O,-7.3%,-3.1%,-0.8%,15.1µM*,9.7%
